{
  "source": "PubChem BioAssay AID2590",
  "about": "(National Center for Advancing Translational Sciences (NCATS), 2010)",
  "note": "Results filed as inconclusive are left out. Activity calls are given as the source filed them. The call rests on the fitted dose curve; in most records, active means well fitted curve in the direction sought with a large enough effect; inconclusive means small, poorly fitted or top-dose-only effect, or another doubt; inactive means no such curve, though single readings can be large or run the other way. Potency means the concentration at half of the fitted maximal effect.",
  "data": [
    {"biological_target": "Lysosomal acid glucosylceramidase (Homo sapiens) (UniProt P04062)", "sequence (P04062 whole entry N409S)": "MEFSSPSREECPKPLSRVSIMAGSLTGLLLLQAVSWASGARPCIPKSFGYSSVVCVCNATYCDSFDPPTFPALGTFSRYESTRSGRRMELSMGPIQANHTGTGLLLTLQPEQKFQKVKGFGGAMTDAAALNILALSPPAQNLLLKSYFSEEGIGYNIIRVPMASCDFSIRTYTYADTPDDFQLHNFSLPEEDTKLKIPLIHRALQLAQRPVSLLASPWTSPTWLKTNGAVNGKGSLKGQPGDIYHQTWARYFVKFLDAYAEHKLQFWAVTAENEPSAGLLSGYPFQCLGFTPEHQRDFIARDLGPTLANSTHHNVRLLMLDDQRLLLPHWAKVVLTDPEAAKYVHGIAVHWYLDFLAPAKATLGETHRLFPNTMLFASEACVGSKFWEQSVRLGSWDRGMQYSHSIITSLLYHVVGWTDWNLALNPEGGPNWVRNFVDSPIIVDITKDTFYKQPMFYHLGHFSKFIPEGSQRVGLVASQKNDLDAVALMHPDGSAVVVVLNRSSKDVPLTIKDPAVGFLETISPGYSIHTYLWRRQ", "experiment": "qHTS Assay for Inhibitors and Activators of N370S glucocerebrosidase as a Potential Chaperone Treatment of Gaucher Disease: Primary Screen Confirmation;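 on activity change, negative = inhibition: 0% = enzyme with DMSO and -100% = no enzyme basal signal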", "details": "N370S glucocerebrosidase enzyme activity, fluorogenic substrate; series mostly up to 54 µM; activity change, negative = inhibition: at the top concentration", "from_the_text": "NIH Chemical Genomics Center [NCGC]\nNIH Molecular Libraries Probe Production Centers Network [MLPCN]\nAssay Submitter (PI): Wei Zheng\nGlucocerebrosidase (GC) catalyzes the hydrolysis of beta-glucocerebroside to glucose and ceramide in lysosomes. Mutations in the glucocerebrosidase gene result in Gaucher disease, an autosomal recessive lysosomal storage disorder. Many of the mutations encountered in patients with Gaucher disease are missense alterations that may cause misfolding, decreased stability and/or mistrafficking of this lysosomal protein. […] These inhibitors include iminosugar analogs and three non-iminosugar inhibitors identified from a previous HTS of 62,000 compounds with the wild type recombinant enzyme. However, the enhancement of enzyme activity by the chaperone action of an enzyme inhibitor must be balanced against the direct inhibition of the enzyme. An enzyme activator could also function as a chaperone by binding to the enzyme and helping to correct its misfolding and mistrafficking. While activators for GC have not yet been identified, they may have better therapeutic potential than inhibitors. Therefore the discovery and development of chemical activators may provide a new strategy for the chaperone therapy.\nWe have optimized a new assay using N370S mutant GC derived from the spleen of a Gaucher patient. […] In addition, the MLPCN compound library has expanded, which increases the chance of finding new and better probes.\nNCGC Assay Protocol Summary:\nThis is a fluorogenic enzyme assay with 4-methylumbelliferyl-beta-D-glucopyranoside as the substrate and N370S glucocerebrosidase from human spleen homogenate as the enzyme preparation. Upon the hydrolysis of this fluorogenic substrate, the resulting product, […] which can be detected by a standard fluorescence plate reader. Data were normalized to the controls for basal activity (without enzyme) and 100% activity (with enzyme). The AC50 values were determined from concentration-response data modeled with the standard Hill equation.\nAssay buffer: 50 mM citric acid (titrated with potassium phosphate to pH 5.0), 100 mM potassium chloride, 10 mM sodium chloride, 1 mM magnesium chloride, 0.01% Tween-20.\n1536-well assay protocol:\n(1) Add 2 ul/well of spleen homogenate (27 ug final)\n(2) Add 23 nL compounds in DMSO solution. The final titration was 0.5 nM to 58 uM.\n(3) Add 2 ul of substrate (1 mM final)\n(4) Incubate at 37C for 40 min.\n(5) Add 2 ul stop solution (1M NaOH and 1M Glycine mixture, pH 10)\n(6) Detect the assay plate in a ViewLux plate reader (PerkinElmer) with Ex=365 nm and Em=440nm.\nKeywords: Glucocerebrosidase, beta-glucosidase, Gaucher Disease, pharmacological chaperone, chaperone therapy, high throughput screening, glucocerebrosidase inhibitor, MLSMR, MLSCN, NIH Roadmap, qHTS and NCGC", "values": [
      {"compound": "COc1ccc(Nc2nc(-c3cccs3)nc3ccccc23)cc1", "Potency": "2250 nM (active)"},
      {"compound": "Cc1cccn2c(=O)c3cc(C(=O)NCCc4ccccc4)sc3nc12", "activity change, negative = inhibition": "8.55% (inactive)"},
      {"compound": "S=C(NCCCN(Cc1ccc(Cl)c(Cl)c1)c1ccc(Br)cn1)NCCc1cnc[nH]1", "Potency": "18300 nM (active)"},
      {"compound": "Cc1ccc(S(=O)(=O)N(C)CCCN(C)c2nc(-c3cccs3)nc3ccccc23)cc1", "Potency": "2530 nM (active)"},
      {"compound": "O=[N+]([O-])c1ccccc1S(=O)(=O)N1CCN(c2nc(-c3cccs3)nc3ccccc23)CC1", "Potency": "730 nM (active)"},
      {"compound": "CNCCN(C)c1nc(-c2cccs2)nc2ccccc12", "activity change, negative = inhibition": "-7.1% (inactive)"},
      {"compound": "O=S(=O)(c1ccc(C(F)(F)F)cc1)N1CCN(c2nc(-c3cccs3)nc3ccccc23)CC1", "Potency": "2530 nM (active)"},
      {"compound": "CC(=O)NCCCN(Cc1ccc(Cl)c(Cl)c1)c1ccc(Br)cn1", "activity change, negative = inhibition": "0.436% (inactive)"},
      {"compound": "O=S(=O)(c1ccc2c(c1)OCO2)N1CCN(c2nc(-c3cccs3)nc3ccccc23)CC1", "Potency": "291 nM (active)"},
      {"compound": "O=C(Nc1cc(Br)ccc1O)c1cnn2c(C(F)F)cc(C3CC3)nc12", "activity change, negative = inhibition": "7.23% (inactive)"},
      {"compound": "COc1ccc(CN(CCCN)c2ccc(Br)cn2)cc1", "activity change, negative = inhibition": "-27% (inactive)"},
      {"compound": "CCOc1ccc(S(=O)(=O)N2CCN(c3nc(-c4ccccc4)nc4ccccc34)CC2)cc1", "Potency": "4110 nM (active)"},
      {"compound": "CCOCCCNc1nc(-c2ccccc2)nc2ccccc12", "Potency": "10100 nM (active)"},
      {"compound": "Clc1ccc(CN(CCCNc2ncnc(NCCCc3cnc[nH]3)n2)c2ccc(Br)cn2)cc1Cl", "Potency": "5660 nM (active)"},
      {"compound": "Cc1ccccc1NC(=O)Nc1ccccn1", "activity change, negative = inhibition": "2.43% (inactive)"},
      {"compound": "c1ccc(CNc2nc(-c3ccccc3)nc3ccccc23)cc1", "Potency": "10100 nM (active)"},
      {"compound": "Cc1cccc(NC(=O)Nc2cccc(C)n2)n1", "activity change, negative = inhibition": "25.9% (inactive)"},
      {"compound": "O=S(=O)(c1ccc(F)cc1F)N1CCN(c2nc(-c3cccs3)nc3ccccc23)CC1", "Potency": "1270 nM (active)"},
      {"compound": "Oc1ccccc1Nc1nc(NCC2CCCO2)c2ccccc2n1", "note": "(stereo not given)", "activity change, negative = inhibition": "-38.7% (inactive)"},
      {"compound": "Cc1ccc(-c2nc(Nc3ccc(O)cc3)c3ccccc3n2)cc1", "Potency": "12700 nM (active)"},
      {"compound": "c1ccc2c(NCC3CCCO3)nc(N3CCOCC3)nc2c1", "note": "(stereo not given)", "activity change, negative = inhibition": "6.26% (inactive)"},
      {"compound": "O=S(=O)(c1ccc2c(c1)OCCO2)N1CCN(c2nc(-c3ccccc3)nc3ccccc23)CC1", "Potency": "3200 nM (active)"},
      {"compound": "N#C/C(=C\\c1c(Oc2ccccc2Cl)nc2ccccn2c1=O)C(=O)NC1CCS(=O)(=O)C1", "note": "(stereo not given)", "activity change, negative = inhibition": "1.08% (inactive)"},
      {"compound": "O=S(=O)(c1ccc(OC(F)(F)F)cc1)N1CCN(c2nc(-c3cccs3)nc3ccccc23)CC1", "Potency": "2910 nM (active)"},
      {"compound": "Cc1ccc(S(=O)(=O)N2CCN(c3nc(C#N)nc4ccccc34)CC2)cc1", "activity change, negative = inhibition": "-15.6% (inactive)"},
      {"compound": "COc1ccc(NC(=O)Nc2cccc(C)n2)c(OC)c1", "activity change, negative = inhibition": "18.6% (inactive)"},
      {"compound": "CC(C)S(=O)(=O)N1CCN(c2nc(-c3cccs3)nc3ccccc23)CC1", "Potency": "5070 nM (active)"},
      {"compound": "O=S(=O)(c1ccc(Cl)cc1)N1CCN(c2nc(-c3ccccc3)nc3ccccc23)CC1", "Potency": "5800 nM (active)"},
      {"compound": "Cc1cccc(S(=O)(=O)N2CCN(c3nc(-c4cccs4)nc4ccccc34)CC2)c1", "Potency": "2010 nM (active)"},
      {"compound": "Cc1ccc(S(=O)(=O)N2CCN(c3nc(-c4ccc(C)s4)nc4ccccc34)CC2)cc1", "Potency": "3260 nM (active)"},
      {"compound": "O=S(=O)(Cc1ccccc1)N1CCN(c2nc(-c3cccs3)nc3ccccc23)CC1", "Potency": "2250 nM (active)"},
      {"compound": "S=C(NCCCc1cnc[nH]1)NCCCN(Cc1ccc(Cl)cc1)c1ccc(Br)cn1", "Potency": "1160 nM (active)"},
      {"compound": "O=S(=O)(c1nccs1)N1CCN(c2nc(-c3cccs3)nc3ccccc23)CC1", "Potency": "7300 nM (active)"},
      {"compound": "Cc1cc2nn(-c3ccc(Cl)cc3)nc2cc1N", "activity change, negative = inhibition": "6.68% (inactive)"},
      {"compound": "CCOC(=O)c1ccccc1S(=O)(=O)N1CCN(c2nc(-c3cccs3)nc3ccccc23)CC1", "Potency": "366 nM (active)"},
      {"compound": "Cc1ccc(S(=O)(=O)N2CCN(c3nc(-c4cccs4)nc4cccnc34)CC2)cc1", "Potency": "2530 nM (active)"},
      {"compound": "CCCCNC(=S)NCCCc1cnc[nH]1", "activity change, negative = inhibition": "-23.1% (inactive)"},
      {"compound": "Oc1cccc(Nc2nc(-c3ccccc3Cl)nc3ccccc23)c1", "Potency": "2060 nM (active)"},
      {"compound": "COc1cccc(NC(=O)CSc2nc3c(sc4ccccc43)c(=O)n2CCCN2CCCC2)c1", "activity change, negative = inhibition": "-26.5% (inactive)"},
      {"compound": "O=S(=O)(c1cc(Cl)cc(Cl)c1)N1CCN(c2nc(-c3cccs3)nc3ccccc23)CC1", "Potency": "2530 nM (active)"}
    ]}
  ]
}
